TDP-43 yeast inh = rescues yeast growth from TDP-43 toxicity | Potency, µM (top dose mostly 46.1 µM), without a hit: at the highest dose growth rescue (activation), hits mostly activators | TDP-43 expressing yeast growth rescue, BacTiter-Glo, 24 h | 1.8% of 410,000 active; also: % of control where 0% means no effect; nearly all actives have a fitted effect of over 50% in size
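In this qHTS, compounds that restore growth of yeast expressing TDP-43 appear as activators. Cells (OD600=0.02, galactose medium, raffinose-pregrown) are incubated with compound 24 hr at 30 deg C and growth is quantified by BacTiter-Glo.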
FUS suppressor = rescues growth of FUS-expressing yeast; S. cerevisiae FUS-expressing, growth rescue, OD600, 24 h; Potency, µM (doses to about 76.6 µM), hits mostly activators; 0.24% of 390,000 active; AID 1347120;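 also: plate controls were DMSO vehicle for no effect and reference control for full effect; nearly all actives have a fitted effect of over 55% in size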
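FUS-expressing yeast, raffinose-pregrown, induced in 2% galactose minimal medium at OD 0.005; compounds in a dilution series, 24hr at 30C. Growth restoration read as absorbance at 600 nm. CP55940 positive control, DMSO negative.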
Abeta rescue = A-beta toxicity reversal in yeast; yeast expressing A-beta42, growth rescue, OD600, 48 h; response scale: 0% DMSO, 100% iron-clioquinol control; Potency, µM (titrated, usually from 46.1 µM), usual class: activators; 0.063% of 410,000 active; AID 1347071; also: nearly all actives have a fitted effect of over 55% in size
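Yeast growth medium received pinned compounds, then yeast cells expressing toxic A-beta were added; plates incubated at 30 C for 48 hr. Growth read as absorbance at 600 nm, normalized to DMSO and equimolar FeCl3 plus clioquinol controls.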
aSyn yeast inh = alpha-synuclein toxicity inhibition in yeast; Yeast expressing alpha-synuclein, growth rescue, BacTiter-Glo, 24 h; 0.14% of 370,000 active; Potency, µM (series often up to 46.1 µM), for inactives: at the top dose growth rescue (activation), actives largely listed as activators; also: % of control where 0% means no effect; nearly all actives have a fitted effect of over 65% in size
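Readout is rescue of growth in alpha-synuclein-expressing yeast, so inhibitors of toxicity appear as activators. Growth after 24 hr at 30 deg C in galactose medium is quantified by luminescence.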
PTAP TSG101 blk = blocks PTAP/TSG101 interaction to inhibit HIV-1 budding. Fluorescence polarization, FITC-PTAP peptide / Tsg101 binding. Potency, µM (doses to about 115 µM), without a hit: top-dose activity change, negative = inhibition, hits mostly inhibitors. 340,000 tested, under 10 active; active = well fitted inhibition curve with a large enough effect in the main read-out, with a control signal flat, not every such curve was filed as active; inconclusive = small, poorly fitted or top-dose-only effect, or effect the other way, or a change in a side signal; inactive = no such curve, though single readings can be large or run the other way; also: % of control where 0% means no effect
Target sequence (Q99816 whole entry, looked up): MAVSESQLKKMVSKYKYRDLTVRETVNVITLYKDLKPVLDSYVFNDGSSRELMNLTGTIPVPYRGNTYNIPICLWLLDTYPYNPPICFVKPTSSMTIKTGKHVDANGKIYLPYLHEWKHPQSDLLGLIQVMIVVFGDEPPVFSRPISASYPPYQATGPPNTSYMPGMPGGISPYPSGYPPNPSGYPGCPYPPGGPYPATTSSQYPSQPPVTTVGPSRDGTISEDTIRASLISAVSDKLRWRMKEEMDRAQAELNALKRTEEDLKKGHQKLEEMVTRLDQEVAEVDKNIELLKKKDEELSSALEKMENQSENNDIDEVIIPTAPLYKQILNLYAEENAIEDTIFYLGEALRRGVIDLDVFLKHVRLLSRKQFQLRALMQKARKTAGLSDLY
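FP read-out: FITC-PTAP peptide, 50 nM final, binding Tsg101 binding domain, 10 uM final; 20 min, r.t.; 10 mM HEPES pH 7.5, 0.15 M NaCl, 0.01% Tween 20, 3 mM EDTA, 0.1 mM TCEP.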
An asterisk follows results filed as active; i = inactive; ? = inconclusive; . = no result shown; [ ] = dose if it differs, or a comment. This is a sample that favours compounds with a hit; in the whole collection about 2.1% have one here. Unless noted, calls follow the shape of the dose curve; as a rule, active = well fitted curve in the direction sought with a large enough effect; inconclusive = small, poorly fitted or top-dose-only effect, or another doubt; inactive = no such curve, though single readings can be large; an effect the other way counts as inactive or inconclusive. Potency is read from the fitted curve at half-maximal effect.

SMILES | TDP-43 yeast inh | FUS suppressor | Abeta rescue | aSyn yeast inh | PTAP TSG101 blk
Cc1ccc(OCc2cc(=O)n3c4c(sc3n2)CCCC4)cc1C | 13% | i | i | . | .
COc1ccccc1OCC(=O)NCc1nc(-c2ccc(Cl)cc2)no1 | 0% | i | i | . | .
Cc1noc(C)c1S(=O)(=O)NCCc1csc2nc(-c3ccc(F)cc3)nn12 | 26% | i | i | . | .
O=C(NCCc1csc(-c2cccc(F)c2)n1)c1cccs1 | 16µM* | i | i | . | .
CCOc1ccc(NC(=O)c2c(NC(=O)Cc3ccccc3)sc3c2CCCC3)cc1 | 2% | i | i | . | .
COc1ccc(-c2nc(C(=O)Nc3cccc(C(C)=O)c3)nn2-c2ccc(Cl)cc2)cc1 | 0% | ? | i | . | .
COc1cccc(-c2cn3ncsc3n2)c1 | 12% | i | i | . | .
Cn1c(-c2ccccc2)c(C(=O)CCl)c2ccccc21 | 18µM* | i | i | -2% | 1%
Nc1nc(-c2cccs2)c(-c2cccs2)s1 | 16µM* | i | i | -11% | -8%
Cc1ccc(S(=O)(=O)Nc2ccc3c(c2)OCCO3)cc1 | 11%[9.22 µM] | i | i | 10% | -2%
O=C1c2ccccc2C(=O)N1CCCc1c[nH]c2ccc(Cl)cc12 | 10µM* | . | i | 5% | -2%
O=C1C=C(c2ccc(-c3ccccc3)cc2)C[C@@H](c2ccc3c(c2)OCO3)C1 | 12% | i | i | 1% | .
COc1ccc(/C=C/C(=O)NC(=S)NNC(=O)c2ccco2)cc1 | ? | i | 7.1µM* | 24% | -4%
O=C(/C=C/c1ccc(OC(F)F)cc1)Nc1cccc(S(=O)(=O)N2CCOCC2)c1 | 1% | i | i | 4% | -4%
Cc1cccc(Nc2ncnc3c2cnn3C)c1 | ? | i | i | -9% | -5%
CNC(=O)c1c(NC(=O)c2cccc(C)c2)sc2c1CCC2 | 14µM* | i | i | -8% | -1%
O=C1CC(c2ccccc2)=NO1 | 10µM* | i | i | 16µM* | -3%
CCOc1ccccc1N1CCN(C(=O)c2cc3ccccc3cc2OC)CC1 | 14µM* | i | i | 7% | -3%
N/C(=N\OC(=O)CC1CCCCC1)c1ccc(Br)cc1 | 7.9µM* | . | i | -19% | -2%
O=C(c1ccc(Cl)cc1)N1CCC(O)(CSc2ccccc2)CC1 | 0% | i | i | 5% | -6%
COc1ccc(C(=O)/C(=C\c2ccco2)N2C=CC=CC2=C(C#N)C#N)cc1 | ? | i | i | 4% | -7%
N/C(=N\OC(=O)N1c2ccccc2Sc2ccccc21)c1ccccc1 | 3.5µM* | i | i | -73% | -5%
COc1cc2[nH]c(C(=O)N3CCc4ccccc4C3)cc2c(OC)c1OC | 22µM* | i | i | -16% | -2%
CC(C)n1nc(C(=O)NC2CCCCCC2)c2ccccc2c1=O | 22µM* | i | i | 0% | -5%
O=S(=O)(Nc1ncccn1)c1ccc(NS(=O)(=O)c2cc(Cl)ccc2Cl)cc1 | -1% | i | i | 0% | -5%
SMILES | TDP-43 yeast inh | FUS suppressor | Abeta rescue | aSyn yeast inh | PTAP TSG101 blk
CCc1ccccc1Nc1nn2c(=O)c3ccc(C(=O)NC4CCCCC4)cc3nc2s1 | 12% | i | i | 2% | .
CC(=O)Nc1cccc(-c2nc3ccccc3s2)c1 | 8.9µM* | i | i | 8% | -4%
Cc1cccc(N2CCN(C(=O)c3ccncc3)CC2)c1C | 26% | i | i | 3% | -6%
COc1ccc(Br)cc1/C=C/C(=O)c1ccc(NC(C)=O)cc1 | 18µM* | i | i | -8% | -4%
COc1cccc(Nc2nc(N)c([N+](=O)[O-])c(NCc3ccccc3)n2)c1 | 25µM* | i | i | 2% | -2%
CCCCCCCCNS(=O)(=O)/C=C/c1ccccc1CNC(=O)OC(C)(C)C | . | i | . | . | .
CCN1C(=O)[C@H]2[C@@H](c3ccc(-c4ccccc4)cc3)N3CCC[C@@]3(C(=O)OC)[C@H]2C1=O | 35µM* | ? | ? | 1% | -9%
CCCCn1c(=O)c(C(=O)OCC)c(O)c2ccccc21 | 16µM* | ? | i | 7% | -6%
Cc1n[nH]c(C)c1N=Nc1ccc(Br)cc1 | 3.5µM* | i | i | -19% | -2%
COc1ccc2nc3c(cc2c1)c(NC(=O)c1cccs1)nn3CC(C)C | 25µM* | ? | i | 2% | -3%
Cc1ccc(CSc2nnc(-c3ccc(NC(=O)CCc4ccccc4)cc3)n2C)cc1 | . | . | . | 9% | .
CCCCn1cnc2c(SCc3ccccc3F)nc(N)nc21 | 18µM* | . | i | 7% | -5%
Cc1ccc(Cn2ccnc2SCC(=O)NCc2ccccc2Cl)cc1 | 11µM* | i | i | . | .
CCNC(=S)N/N=C/c1cc(C)n(-c2ccc(Cl)cc2)c1C | ? | i | i | 6% | -1%
CC=Cc1cc(OC)c2c(c1)C(C)C(c1ccc(O)c(OC)c1)O2 (centres undefined) | 35µM* | ? | i | ? | -3%
CC(C)(C)c1ccc(C(=O)N2[C@H](COCc3ccccc3)C=CS2(=O)=O)cc1 | ? | ? | i | 24% | .
COc1cc(C=O)ccc1OCCOCCOc1c(C)cc(Cl)cc1Cl | 22µM* | i | i[9.22 µM] | 23% | -3%
O=S(=O)(NCc1ccccc1)c1ccc(F)cc1Br | 18% | i | i | 0% | -2%
Cc1cccn2c(=O)c3cc(C(=O)N4CCCC(C)C4)sc3nc12 (centres undefined) | ? | i | i | 6% | -4%
CC(=O)N1CCN(C(=O)c2ccc3oc(CCCc4ccccc4)nc3c2)CC1 | 3% | i | i | 2% | -2%
Cc1ccc2nc(-c3ccco3)c(Cc3ccccc3)n2c1 | 24% | i | i | -16% | .
COc1cccc(-n2cc(C(=O)Nc3ccccc3C(N)=O)c3ccccc3c2=O)c1 | 0% | i | i | . | .
CC1(Cc2ccccc2Cl)C(=O)Nc2c(Cl)ccc(Cl)c21 (centres undefined) | 32µM* | i | i | 13µM* | .
O=C1c2ccccc2C(=O)C1c1ccc(O)cc1 | -11%[0.397 µM] | i | i | 1% | -6%
COc1cc2ccccc2cc1C(=O)N1CCN(c2nc3ccc(F)cc3s2)CC1 | 13µM* | i | i | . | .
CCOc1ccc(C2=NNC(c3cccs3)=Nc3ccc(OC)cc32)cc1 | -36% | 18µM* | i | -1% | -4%
N#CC(C(=O)c1ccccc1Cl)=C1SCCCS1 | 35µM* | i | i | 10% | 1%
CCCCC1=CC2=C(c3ccco3)C(=O)C(C)(OC(=O)c3ccc(OC)cc3)C(=O)C2=CN1CC1CC1 (centres undefined) | -19% | 20µM* | i | -6% | -10%

Assay outcomes: PubChem, National Center for Advancing Translational Sciences (NCATS)
